High-throughput results deposited in PubChem by The Scripps Research Institute Molecular Screening Center.
hgDAF12 agonist: agonists of H. glycines DAF-12 nuclear receptor | HEK293 GAL4-hgDAF12 UAS-luciferase reporter, agonist luminescence; normalized to butyrate control | activation, % at 6.8 µM | 370,000 tested, 1.8% active;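 active = activation above a cutoff set at the mean of all screened compounds plus 3 SD, cut at about 10% in these data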
hcDAF12 agonist: activators of H. contortus DAF-12 nuclear receptor. 370,000 tested, 1.4% active. activation, % at 6.8 µM. HEK293 hcDAF-12 lit1-tk-luc reporter, luminescence; 0% DMSO, 100% Δ7-dafachronic acid;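 active = activation above the mean of all tested compounds plus 3 SD, cut at about 5.5% in these data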
SMARCA2 act: activators of SMARCA2 function; MG213 cells, MMTV-luciferase reporter, dexamethasone, overnight; AID 652017; activation, % at 9.1 µM; 370,000 tested, 1% active; in the data active = activation above about 7.8%
ssDAF12 agonist: S. stercoralis DAF-12 activation, primary screen. HEK293 ssDAF-12/GRIP1 lit1-tk-luc reporter, luminescence; % of 3 µM dafachronic acid response. activation, % at 6.8 µM. 370,000 tested, 1% active. AID 652126;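 active = activation above the mean over all tested compounds plus 3 SD, cut at about 0.9% in these data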
DAX1 inh-1: inhibitors of DAX1 repression of SF-1 activated StAR promoter | HEK293T StAR-luciferase reporter, SF-1/DAX-1 repression relief | inhibition, % at 6.8 µM | 370,000 tested, 1.1% active;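 active = inhibition above the mean over all tested compounds plus 3 SD, cut at about 3.6% in these data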;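 also: higher inhibition means more luminescence from relief of DAX-1 repression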
DAX1 inh-2: inhibits human nuclear receptor DAX1; P51843; HEK293 Gal4-DAX1 luciferase reporter, luminescence; inhibition, % at 6.75 µM; 340,000 tested, 0.99% active;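 active = inhibition above the mean over all tested compounds plus 3 SD, cut at about 4.2% in these data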;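 also: inhibition shows as a rise in luminescence from relieved DAX1 repression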
Target sequence (P51843 207-470 limits assumed): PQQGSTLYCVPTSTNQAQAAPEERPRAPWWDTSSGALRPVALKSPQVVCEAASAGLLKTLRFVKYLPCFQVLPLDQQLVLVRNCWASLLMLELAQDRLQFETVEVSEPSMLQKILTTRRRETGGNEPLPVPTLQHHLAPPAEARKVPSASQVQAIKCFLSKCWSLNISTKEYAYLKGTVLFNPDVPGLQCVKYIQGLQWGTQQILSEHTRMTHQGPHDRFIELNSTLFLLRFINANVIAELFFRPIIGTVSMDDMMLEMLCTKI
hgDAF12 conf: hgDAF-12 agonism, confirmation assay; shares compounds with hgDAF12 agonist; HEK293 GAL4-hgDAF12 luciferase reporter, agonist mode; percent of butyrate response; activation, % at 6.8 µM; 3,300 tested, 80% active;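 active = mean activation over triplicate wells above the hit cutoff derived from the earlier primary screen, cut at about 11% in these data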
LXRb DAF12 ctr: counter-screen for DAF-12 agonists: agonists of human LXR-beta. 3,300 tested, under 10 active. HEK293 Gal4-LXR luciferase reporter, 24 h. AID 743051. shares compounds with hgDAF12 agonist. activation, % at 6.8 µM;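 active = mean activation of the triplicate above a set limit carried over from the primary screen, none filed active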
Numbers stand for hits; . = inactive; / = no result given. A selection: hits, their analogues and other compounds. The true share with any hit is near 4.8%.

SMILES	hgDAF12 agonist	hcDAF12 agonist	SMARCA2 act	ssDAF12 agonist	DAX1 inh-1	DAX1 inh-2	hgDAF12 conf	LXRb DAF12 ctr
COc1cccc(CN2CC(C(=O)NCCOc3ccccc3F)CCC2=O)c1 (stereo not given)	.	.	.	.	.	.	/	/
N/C(=N\OC(=O)COc1ccc(Br)cc1Cl)c1ccncc1	14	6.3	.	.	4.0	.	16	.
CCOc1ccc(/C=N/NC(=O)c2ccoc2C)cc1OC	.	.	.	.	.	.	/	/
CCCn1c(C)cc(C(=O)CN2C(=O)NC3(CCCCCC3)C2=O)c1C	16	.	.	.	.	.	.	.
CC(C)(O)C#Cc1ccc(N2C(c3ccsc3)=Cc3ccc(F)cc3C2c2c[nH]c3ccc(C#N)cc23)cc1 (stereo not given)	.	.	.	.	.	/	/	/
CN1CCN(c2ccc(NC(=O)COc3ccccc3)cc2Cl)CC1	14.8	.	.	.	.	.	14.4	.
Cc1cccc(/C=C\c2nc3ccccc3c(=O)[nH]2)c1	15	.	.	.	3.6	.	21	.
CCn1c(SCC(=O)N/N=C/C=C/c2ccco2)nc2ccccc21	.	.	.	.	.	.	/	/
CC(C)NC(=O)c1ccc2c3n(nc2c1)-c1ccc(Cl)cc1CO3	.	.	.	.	.	.	/	/
Cc1ccsc1/C=c1\sc2ncnn2c1=O	14	.	.	.	.	.	.	.
O=C(Nc1ccccc1Br)c1ccc2nccnc2c1	15	.	.	.	.	.	11	.
CNC(=S)N1C2CCCC1CC(NC(=O)c1ccc(F)cc1)C2 (stereo not given)	.	.	.	.	.	.	/	/
Cc1ccc(NC(=O)CSc2nnc(C)c(=O)n2N)cc1Cl	.	.	.	.	.	.	/	/
Cc1ccccc1C(=O)NCC(=O)c1ccccc1	13	.	.	.	.	/	11	.
O=C(NCc1ccc(Cl)cc1)C1CCN(S(=O)(=O)c2cccnc2)CC1	.	.	.	.	.	.	/	/
Cc1ccc(NC(=O)Nc2cccc(F)c2)nc1	13	.	.	.	.	4.8	14	.
Cc1nn(-c2ccc(Cl)cc2Cl)c(=O)c2ccccc12	.	.	.	.	.	.	/	/
CCN(CC)c1ccc(C(=O)O)cc1	.	.	.	.	.	.	/	/
COCCNC(=S)N/N=C(\C)c1ccccc1F	.	.	.	.	.	.	/	/
Cc1ccc(-n2c(CSc3nc(C)cc(C)n3)n[nH]c2=S)cc1	.	.	.	.	.	/	/	/
O=C(O)COCc1nc2ccccc2s1	.	.	.	.	.	.	/	/
O=C(Nc1ccc(CN2CCOCC2)cc1)c1ccc(-c2cc(Cl)ccc2Cl)o1	.	.	.	.	.	.	/	/
Cc1cccc(/C=N/n2c(C)nc3ccccc3c2=O)c1	.	.	.	.	.	.	/	/
CC(Nc1nc(-c2ccccc2O)nc2ccccc12)c1ccccc1 (stereo not given)	.	.	.	.	.	.	/	/
Cc1cccc(NC(=O)NN(C(=O)c2ccccc2Cl)C(C)(C)C)c1	13	.	.	.	.	/	.	.
SMILES	hgDAF12 agonist	hcDAF12 agonist	SMARCA2 act	ssDAF12 agonist	DAX1 inh-1	DAX1 inh-2	hgDAF12 conf	LXRb DAF12 ctr
C/C(=N\NC(=O)c1cc(C)[nH]n1)c1cccs1	17	.	.	.	4.5	.	14	.
O=C(NCCc1ccccc1)c1n[nH]c2ccccc12	15	5.7	.	.	.	.	13	.
CCNCC(=O)Nc1ccc(N2CCOCC2)cc1	.	.	.	.	.	.	/	/
CCOC(=O)Cc1ccc2sc(-c3ccccc3)nc2c1	13.4	.	.	.	.	.	13.6	.
Cc1c(Cl)cccc1NC(=O)c1cc(C2CC2)on1	.	.	.	.	.	.	/	/
CC(=NNC(N)=S)c1ccc2cc3c(cc2c1)OCO3	25	.	.	.	.	.	13	.
O=C(O)c1cccc(N/N=C/C2=C(Cl)c3cc(Cl)ccc3SC2)c1	16	.	.	1.4	.	.	19	.
C[C@H](CO)N1C[C@H](C)[C@@H](CN(C)S(=O)(=O)c2ccc(F)cc2)Oc2ccc(NC(=O)c3ccncc3)cc2C1=O	.	.	.	.	.	.	/	/
COc1ccc(NC(=O)c2cccs2)c([N+](=O)[O-])c1	.	.	.	.	.	.	/	/
O=C(OCCOc1ccccc1)c1n[nH]c2ccccc12	15	.	.	.	.	.	13	.
O=C(/C=C(\Nc1ccccc1)c1ccccc1)c1ccccc1	.	.	.	.	.	/	/	/
O=C(NCCc1ccccc1)c1ccc2nc(N3CCOCC3)sc2c1	14	.	.	.	.	.	.	.
CNc1oc(/C=C/c2ccccc2)nc1C#N	13.4	.	.	1.6	.	.	17.6	.
O=C(N/N=C/C(Cl)=C\c1ccccc1)c1cccs1	18	.	.	1.4	.	.	16	.
COc1ccc2c(c1OC)C(=O)OC2Nc1nc(-c2cc3ccccc3oc2=O)cs1 (stereo not given)	18	.	.	.	4.3	.	17	.
Cc1ccc(Nc2cc(-n3cccn3)ncn2)c(C)c1	15	.	.	.	.	.	12	.
Cc1ccc(C(=O)/C=C/c2ccc3c(c2)OCCO3)c(O)c1	14	.	.	.	.	.	.	.
COc1ccc(OC)c(C(=O)COC(=O)c2cccnc2Cl)c1	.	.	.	.	.	.	/	/
CN(C)CCNc1ncnc2c1ncn2[C@H]1CN(Cc2cccnc2)C[C@@H](CO)O1	23.7	.	.	.	.	/	.	.
CSCC[C@H](NC(=O)[C@@H]1CSC2c3ccccc3C(=O)N21)C(=O)N1CCC[C@H]1CO (stereo not given in full)	.	.	.	.	.	.	/	/
Cc1cc(C)n(-c2nnc(NC34CC5CC(CC(C5)C3)C4)nn2)n1	13	.	.	.	.	.	15	.
CC(C)Cc1ccc(CN2CCCC(NC(=O)Cn3cnnn3)C2)cc1 (stereo not given)	.	.	.	.	.	.	/	/
O=C(O)CN1C(=O)/C(=C/c2ccsc2)SC1=S	.	.	.	.	.	/	/	/
CCn1c(CNC(=O)C23CC4CC(CC(C4)C2)C3)nnc1SC	.	.	.	.	.	.	/	/
Cc1cc(C(=O)CN2CCC(C)CC2)c(C)n1-c1ccc(F)cc1	14.0	.	.	.	.	.	13.4	.
Oc1ccc(/C=N/NC(=S)Nc2cccnc2)cc1	15	.	.	.	.	.	11	.
Cc1ccc(N2CS(=O)(=O)/C(=C/N(C)C)C2=O)cc1	.	.	.	.	.	.	/	/
CCCCc1ccc2nc(NC(=O)c3cccs3)sc2c1	27	6.1	/	2.5	/	/	20	.
COc1ccc(OC)c2[nH]c(C(=O)N/N=C/c3ccccc3O)cc12	.	.	.	.	.	.	/	/
